BLM inh = Bloom syndrome helicase (human) inhibition; P54132; recombinant BLM DNA unwinding, fluorescence dequenching; hit rate 0.2% among 350,000; Potency, µM (titrated, usually from 56.1 µM), inactives show at the highest dose activity change, negative = inhibition, hits mostly inhibitors;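 further: plate controls were vehicle for no effect and no enzyme for full effect; nearly all actives have a fitted effect of over 35% in size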
TDP1 inh = inhibitors of human tyrosyl-DNA phosphodiesterase TDP1 | hit rate 0.28% among 350,000 | Q9NUW8 | recombinant TDP1, AlphaScreen DNA substrate cleavage | Potency, µM (doses to about 130 µM), for inactives: at the top dose activity change, negative = inhibition, actives largely listed as inhibitors; further: nearly all actives have a fitted effect of over 40% in size
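Compounds were preincubated with Tdp1 (1 nM final) for 15 min at room temperature before substrate (15 nM final) started a 5 min reaction; beads (10 ug/ml final) were then added for 10 min before AlphaScreen detection.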
FEN1 inhibitor = blocks human flap endonuclease 1; Potency, µM (doses to about 114 µM), inactives show at the top dose activity change, negative = inhibition, usual class: inhibitors; hit rate 0.35% among 390,000; Recombinant FEN1 flap cleavage, fluorescence, 15 min; further: nearly all actives have a fitted effect of over 65% in size
Target sequence (P39748 whole entry, looked up): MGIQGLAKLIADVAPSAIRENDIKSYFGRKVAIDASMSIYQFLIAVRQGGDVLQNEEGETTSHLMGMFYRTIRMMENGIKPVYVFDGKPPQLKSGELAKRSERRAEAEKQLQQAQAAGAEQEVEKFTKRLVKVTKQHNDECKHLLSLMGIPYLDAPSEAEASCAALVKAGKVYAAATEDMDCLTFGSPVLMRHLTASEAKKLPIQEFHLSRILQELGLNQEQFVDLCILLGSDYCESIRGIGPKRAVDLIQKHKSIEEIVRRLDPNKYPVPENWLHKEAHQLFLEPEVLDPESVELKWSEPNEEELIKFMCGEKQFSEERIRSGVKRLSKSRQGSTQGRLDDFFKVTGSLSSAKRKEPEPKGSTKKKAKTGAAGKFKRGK
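FEN1 at 10 nM preincubated with compounds 15 min at room temperature, then flap DNA substrate added at 50 nM final. Signal read at 0 and 15 min; concentration-response fitted with four-parameter Hill equation.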
RECQ1 inh-1 = RECQ1 (human) helicase inhibition; RECQ1 DNA unwinding, red fluorescence kinetic read; hit rate 0.54% among 240,000; Potency, µM (doses to about 57.3 µM), for the others: at the top dose activity, negative = inhibition, hits mostly inhibitors; AID 2549; P46063;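 further: plate controls were vehicle for no effect and no enzyme for full effect; nearly all actives have a fitted effect of over 30% in size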
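RECQ1T1 50 nM; forked duplex (20 bp + 30-nt ss tails) 200 nM, ATP 2 mM final; pH 8.0, 2 mM MgCl2, 2.5 ug/ml poly(dI-dC); 15 min compound preincubation; discontinuous kinetic read over 2 h at RT.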
APEX1 inh = blocks human APE1 abasic DNA cleavage. recombinant APE1, TAMRA/BHQ-2 abasic DNA cleavage fluorescence. hit rate 0.35% among 350,000. AID 2517. Potency, µM (doses to about 65.8 µM), without a hit: at the top dose activity change, negative = inhibition, actives largely listed as inhibitors;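 further: plate controls were vehicle for no effect and reference inhibitor for full effect; nearly all actives have a fitted effect of over 55% in size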
Target sequence (P27695 whole entry, looked up): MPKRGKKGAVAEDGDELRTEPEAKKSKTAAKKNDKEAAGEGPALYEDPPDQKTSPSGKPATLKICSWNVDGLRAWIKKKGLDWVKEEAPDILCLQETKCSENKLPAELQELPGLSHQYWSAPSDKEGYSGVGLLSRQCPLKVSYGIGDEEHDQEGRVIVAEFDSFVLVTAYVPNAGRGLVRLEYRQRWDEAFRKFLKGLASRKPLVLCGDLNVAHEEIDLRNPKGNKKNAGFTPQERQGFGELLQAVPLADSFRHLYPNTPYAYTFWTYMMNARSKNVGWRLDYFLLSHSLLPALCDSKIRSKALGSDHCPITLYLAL
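Activity was derived from the fluorescence gain between first and third kinetic reads (60 s intervals, ex 525/em 598 nm) after 50 nM THF-abasic TAMRA/BHQ-2 duplex was added to 0.75 nM APE1 preincubated 15 min with compound.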
RECQ1 conf = confirmation of human RECQ1 helicase inhibitors. shares compounds with RECQ1 inh-1. RECQ1 helicase DNA unwinding, fluorescence. Potency, µM (top dose mostly 229 µM), inactives show at the top dose activity change, negative = inhibition, hits mostly inhibitors. hit rate 28% among 610. AID 2708; further: nearly all actives have a fitted effect of over 45% in size
RECQ1 ADP FP = counter-screen for RECQ1 inhibitors: ADP displacement; shares compounds with RECQ1 inh-1; ADP fluorescence polarization displacement counterscreen; Potency, µM (titrated, usually from 228 µM), for the others: at the highest dose activity change, negative = inhibition, most hits filed as inhibitors; hit rate 27% among 530; AID 2711; further: nearly all actives have a fitted effect of over 45% in size
RECQ1 inh-2 = confirmation of human RECQ1 helicase inhibitors. hit rate 15% among 1,100. shares compounds with RECQ1 inh-1. Potency, µM (titrated, usually from 119 µM), inactives show at the top dose activity, negative = inhibition, hits mostly inhibitors. recombinant RECQ1 DNA unwinding, red fluorescence; further: nearly all actives have a fitted effect of over 50% in size
Starred values were filed as active, the others as inactive; i = inactive; ? = inconclusive; . = not tested or not shown; [ ] = remark or other dose. Most compounds without a hit are left out; they make up all but 0.92% or so of the library. The call rests on the fitted dose curve; in most records, active means well fitted curve in the direction sought with a large enough effect; inconclusive means small, poorly fitted or top-dose-only effect, or another doubt; inactive means no such curve, though single readings can be large; an effect the other way counts as inactive or inconclusive. Unless noted, on the % scale 0 is the no-effect control and ±100 the full control effect; potency means the concentration at half of the fitted maximal effect.

SMILES | BLM inh | TDP1 inh | FEN1 inhibitor | RECQ1 inh-1 | APEX1 inh | RECQ1 inh-2 | others
O=C(/C=C/c1cccnc1)c1ccc(NC(=O)c2cccc(Br)c2)cc1 | -6% | 0% | -13% | -7% | -5% | .
CCc1ccc2[nH]c(=O)c(CN(Cc3ccccc3OC)Cc3nnnn3Cc3ccco3)cc2c1 | -8% | 6% | -17% | ? | ? | -19%
CCOC(=O)c1ccccc1NC1(c2ccc(OC)cc2)C(=O)c2ccccc2C1=O | -3% | 4% | ? | . | . | .
CCN(CC)CCOc1c(Br)ccc2c1sc1nc3n(c(=O)c12)CCC3 | 177% | . | 50µM* | ? | 0% | -23%
CC1(C)OCC(CSC2=C(SCC3COC(C)(C)O3)C(=O)c3ncccc3C2=O)O1 (configuration not stated) | ? | 3% | . | -5% | -9% | .
Cc1ccc(NC(=S)NC(=O)/C=C/c2ccco2)c(O)c1 | -14% | 6% | -13% | ? | ? | -23%
Cc1ccc(C(=O)N2CCc3cc(CNC(=O)CSc4ccccc4)ccc32)cc1 | -21% | 4% | -15% | . | . | .
CCOC(=O)c1c(N2C(=O)Nc3cc(Cl)c(Cl)cc3N2O)sc2c1CCCCC2 | -8% | 3% | ? | ? | -10% | 20µM*
CC(C)OCCCNC(=O)c1ccc2c(c1)S(=O)(=O)c1ccccc1C2=O | 1% | 2% | -1% | . | -2% | .
O=C(NC(Cc1c[nH]c2ccccc12)C(=O)O)/C(=C/c1ccc2c(c1)OCO2)NC(=O)c1ccccc1 (configuration not stated) | -1% | 0% | -1% | -5% | -5% | . | RECQ1 conf=4%;RECQ1 ADP FP=?
Cc1cc(C)n(CCc2nc(-c3ccco3)cs2)n1 | ? | . | -28% | 35µM* | ? | ?
Cc1cccc(C)c1OCCCCc1c(C)n[nH]c1C | 0% | 4% | -1% | 2% | 5% | .
COc1ccc(CN(C(=O)/C=C/c2ccco2)C2CCS(=O)(=O)C2)cc1 (configuration not stated) | -24% | -1% | -23% | ? | ? | ?
C=CCC1(CC=C)CCCN1Cc1nc(COc2ccccc2)no1 | -7% | 1% | 1% | 40µM* | -6% | -10%
CN(C)c1ccc(/C=C2\SC(=O)N(CCc3nnc(N)s3)C2=O)cc1 | -8% | . | 2% | ? | -3% | ?
O=C(CN(c1ccccc1)S(=O)(=O)c1ccccc1)NCCSCc1ccco1 | -27% | 28µM* | -19% | 14µM* | 7.9µM* | ? | RECQ1 conf=50µM*;RECQ1 ADP FP=50µM*
O=C(Nc1ccc(Cl)cc1)C1CCC(CNS(=O)(=O)c2ccc(Br)s2)CC1 (configuration not stated) | -5% | 2% | -1% | . | . | .
Cc1ccc(CSC2=Nc3sccc3C3=NC(=O)CN23)cc1 | -15% | 4% | -22% | 32µM* | 12% | -4%
C[C@@H]1C/C=C/C=C/C=C/C=C/[C@H](O[C@@H]2O[C@H](C)[C@@H](O)[C@H](N)[C@@H]2O)C[C@@H]2O[C@](O)(C[C@@H](O)C[C@H]3O[C@@H]3/C=C/C(=O)O1)C[C@H](O)[C@H]2C(=O)O | . | . | . | . | 0%[21 µM] | .
COCCN1C(=O)C(=O)/C(=C(/O)c2ccc(S(=O)(=O)N3CCOCC3)cc2)C1c1cccc(O)c1 (configuration not stated) | 8% | . | -13% | -3% | -8% | . | RECQ1 conf=0%;RECQ1 ADP FP=4%
Cc1ccc(NS(=O)(=O)c2ccc(-c3ccccc3)cc2)cc1C | . | -4% | . | . | . | .
O=C1[C@H]2[C@H]3[C@H](O)[C@H](O)C/C(=N/OCc4ccccc4)[C@@H]3CC[C@@H]2C(=O)N1C1CCCCC1 | -2%[12.4 µM] | 4%[21 µM] | . | 0%[11.5 µM] | 10%[12.4 µM] | .
CC(C)NS(=O)(=O)c1ccc(NC(=S)NC(=O)c2ccc(-c3ccccc3)cc2)cc1 | -9% | 4% | -8% | ? | -5% | -7%
O=C(/C=C/c1ccco1)N1CCCC(c2ccccc2)C1 (configuration not stated) | -18% | -4% | 4% | ? | -15% | ?
O=C(O)c1ccc(NC(CSCc2ccc(F)cc2)C(=O)O)c([N+](=O)[O-])c1 (configuration not stated) | 1% | 7% | 2% | 7% | -2% | . | RECQ1 conf=23%;RECQ1 ADP FP=-6%
SMILES | BLM inh | TDP1 inh | FEN1 inhibitor | RECQ1 inh-1 | APEX1 inh | RECQ1 inh-2 | others
Cc1cccc(NC(=O)CNCC(=O)Nc2cccc(C)c2C)c1C | -3% | . | 7% | . | -11% | .
c1nc(NCc2ccc3c(c2)OCO3)c2cc(-c3ccc4c(c3)OCCO4)ccc2n1 | . | 5% | ? | . | -2% | .
C=CCn1c(NC(=O)c2ccc(Br)o2)c(S(=O)(=O)c2ccccc2)c2nc3ccccc3nc21 | ? | 4% | -23% | ? | ? | -13%
CCc1nnc(NS(=O)(=O)c2ccc(N/C=C\C(=O)c3cccc4ccccc34)cc2)s1 | -2% | 6% | -9% | ? | 15% | ?
Cc1cnc(CNc2ncnc3ccc(-c4ccc5c(c4)OCO5)cc23)cn1 | -11% | . | . | 20µM* | 4% | ?
COCC(=O)C(C(=O)OC)[C@H](CCc1ccccc1)NC(=O)OC (some centres not stated) | 5% | 2% | . | -2% | 14% | .
Cc1ccc(/C=C2/SC(=S)N(C3CCCCC3)C2=O)o1 | 0% | 10% | 3% | . | 78% | .
O=C(c1ccccc1)c1ccc(OCCOCCN2CCN(Cc3ccccc3)CC2)cc1 | -9% | -5% | -5% | ? | 19% | 2%
Cc1cccc(N2CCN(C(=O)Cc3ccc(-n4c(=O)[nH]c5ccsc5c4=O)cc3)CC2C)c1 (configuration not stated) | 2% | 0% | -2% | -7% | 14% | . | RECQ1 conf=-4%;RECQ1 ADP FP=3%
CCn1c(=O)c(C(=O)NNS(=O)(=O)c2ccc(Br)cc2)c(O)c2ccccc21 | -15% | 8% | ? | ? | 8% | ?
COc1cc(NC(=O)c2cccs2)c(C(=O)OCC(=O)NCc2ccco2)cc1OC | ? | . | -11% | 8.9µM* | ? | ? | RECQ1 conf=28µM*;RECQ1 ADP FP=?
O=C(Nc1cccc(S(=O)(=O)N2CCOCC2)c1)[C@@H]1CCCN1S(=O)(=O)c1ccc(Cl)cc1 | -8% | -6% | 19% | -1% | -1% | . | RECQ1 conf=-9%;RECQ1 ADP FP=25%
O=C1C=CC(=O)c2c1ccc1c2ccc2ccccc21 | -12%[21.4 µM] | 13%[56.1 µM] | . | 5%[25.9 µM] | -3%[21 µM] | .
NC(N)=NCCC[C@H](NC(=O)[C@H](Cc1ccccc1)NC(=O)[C@@H]1CCCN1C(=O)[C@H](CO)NC(=O)[C@H](Cc1ccccc1)NC(=O)CNC(=O)[C@@H]1CCCN1C(=O)[C@@H]1CCCN1C(=O)[C@@H](N)CCCN=C(N)N)C(=O)O | -1% | 5% | . | -14% | 0% | .
